Screening results as filed in PubChem BioAssay.
RBX1-CUL1 inh = human ROC1-CUL1 E3 ligase inhibition; in vitro K48 di-Ub FRET, acceptor:donor ratio, 45 min; AID 1347404; P62877+Q13616; actives 0.6% (n = 140,000); inhibition, % at 10 µM; in the data active means inhibition above about 25%
* marks the source's active call; other numbers are inactive results. Shown is part of a subset that was picked to be rich in hits.

SMILES	RBX1-CUL1 inh
Cc1cc(C)cc(N2C(=O)NC(=O)/C(=C\c3ccc(Br)o3)C2=O)c1	94.1*
CCSCCn1ncc(N2CCC(CN)C2)cc1=O (stereo not drawn)	-8.0
CN(C)C(=O)c1ccccc1Sc1ccccc1Br	-0.1
O=C1OC2(CCCCC2)OC(=O)C1=Cc1cn(Cc2ccccc2Cl)c2ccccc12	-10.9
Cc1cccc(/C=N/Nc2cc(N3CCCCC3)nc(N3CCCCC3)n2)c1	1.3
CC1=NN(c2ccccc2)C(=O)C1C(c1ccc(Cl)cc1)C1C(=O)N(c2ccccc2)N=C1C (stereo not drawn)	61.1*
O=C(c1ccc(Cl)cc1)n1nc(-c2ccccc2)oc1=O	6.0
CCC(C)COc1c(F)c(F)c2cc3c(C)nsc3nc2c1F (stereo not drawn)	7.6
O=C(Nc1cccc(C(F)(F)F)c1)c1cc(C(=O)Nc2cccc(C(F)(F)F)c2)cc(N2C(=O)c3ccccc3C2=O)c1	-2.5
Brc1cc(-c2ccncn2)cs1	-3.3
Cc1ccc(N=Cc2cc3c(cc2O)OC(=N)C(C#N)C3c2cccc(F)c2)c(C)c1 (stereo not drawn)	2.8
CCCCC(=Nc1ccccc1C)C1C(=O)CC(c2ccccc2)CC1=O (stereo not drawn)	7.1
COc1cc(/C=C2\C(=O)NN(c3ccc(Cl)c(Cl)c3)C2=O)cc(Br)c1O	7.0
COc1cc2c(cc1OC)/C(=C/CC1(C)C(=O)CCC1=O)CCS2	13.2
COc1cc(/C=C2\C(=O)NN(c3ccccc3)C2=O)cc(I)c1OCCCOc1ccc(Cl)cc1	0.2
COc1ccc(-c2nc3c(c(SCC(=O)Nc4ccccc4OC)n2)Cc2cccc(C)c2O3)cc1	2.7
O=C1CC(Cc2ccccc2)C(=O)N1c1ccc(Cl)c(Cl)c1 (stereo not drawn)	1.2
COc1ccc(CCN2CCCC(CN(C)C(=O)c3ccc(C)nc3)C2)cc1 (stereo not drawn)	-2.3
Cc1cccc(NC(=O)CN2C(=O)N=C(Cc3cccn3-c3ccc(Br)cc3)C2=O)c1	-4.3
CN(C)S(=O)(=O)N1CCC2(CC1)c1ccccc1[C@@H](n1ccnc1)[C@@H]2O	7.1
N=C1CC(=O)NC(SCC(=O)O)=N1	8.6
Cc1ccccc1-n1ncc(SCc2ccccc2)c(Cl)c1=O	-2.5
CNc1ncc(-c2nc(-c3c(C)ncc4c3CCN(CC3CC3)C4)no2)cn1	1.7
CC(=O)C(C(C)=O)C1=C(Cl)C(=O)C(=O)c2c(C(=O)c3ccc(C)cc3)coc21	79.4*
Fc1ccc2[nH]cc(-c3nnnn3-c3ccc(Cl)cc3)c2c1	3.7
SMILES	RBX1-CUL1 inh
c1ccc(C2=NO[C@H](c3ccccc3)[C@H]2c2ccccc2)cc1	-0.8
Fc1ccc(Nc2nc(Nc3ccc(F)cc3F)nc(N3CCOCC3)n2)cc1	-3.5
CCc1cccc2c1=NC(=O)C=2c1sc(Nc2cccc(Cl)c2)nc1O	-6.7
COc1ccc(OC)c(-c2[nH]nc3c2C(c2ccc(OCc4ccc(Cl)c(Cl)c4)c(OC)c2)C(C#N)C(=N)O3)c1 (stereo not drawn)	7.7
O=C1S/C(=C\c2ccc(F)cc2)C(=O)N1CN1CCCC1	-7.3
CC(=O)C1C(=O)Oc2c(ccc3ccccc23)C1=O (stereo not drawn)	39.9*
CCOC(=O)c1c(NC(=O)CSC(=O)c2ccccc2)sc(NC(=O)CSC(=O)c2ccccc2)c1C(=O)OCC	-9.0
CN1C2CCC1/C(=C/c1cc(Br)cs1)C(=O)/C2=C\c1cc(Br)cs1	-8.9
CCC(=O)NNc1cc(N2CCCC2)nc(N2CCCC2)n1	74.5*
COc1cc2c(cc1OC)C(=O)CCS2	0.1
Cc1ccc(C(=O)Nc2cnn(-c3ccc(C(=O)N4CCC(c5ccc(F)cc5)C4)cc3)c2)c(C)c1 (stereo not drawn)	-5.3
CCC(=O)Nc1cc(C(=O)OC)cc(C(=O)OC)c1	4.0
O=C1NC(=S)N=C1Cc1ccc(-c2cc(C(=O)O)ccc2Cl)o1	10.3
CCCCOC(=O)c1cc(-c2ccc(CC3=NC(=S)NC3=O)o2)ccc1Cl	1.4
O=C(c1cccc(C(F)(F)F)c1)C1CCCN(C(=O)c2ccoc2)C1 (stereo not drawn)	2.5
Oc1cccc(-c2nc(-c3ccccc3)c(-c3ccc(Cl)cc3)[nH]2)c1	5.1
CC(Oc1ccc(C(C)C)cc1)C(=O)N1CCN(C)CC1 (stereo not drawn)	4.5
CSc1ccc(/C=N/NC(=O)c2cc3c(ccc4ccccc43)o2)cc1	10.0
COc1ccc(C2C3=C(N=c4s/c(=C/c5ccc(OCc6cccc(C(=O)O)c6)c(OC)c5)c(=O)n42)c2ccccc2CC3)cc1 (stereo not drawn)	42.9*
COc1ccc(OC)c2c(OC)c3ccccc3c(OC)c12	51.6*
Cc1nnc(CN(C)Cc2cn(C)nc2-c2cccc(Cl)c2)o1	-3.2
CCN1CCN(c2nc(C)c(Cc3ccc(Cl)cc3)c(=O)[nH]2)CC1	4.3
O=C1CCC(CCC(=O)N2CCC(c3ccccc3F)C2)(Cc2ccc3ccccc3c2)N1 (stereo not drawn)	-8.5
Cc1sc(NC(=O)/C=C/c2ccco2)c(C(N)=O)c1C	5.9
O=C1NN(c2ccc(I)cc2)C(=O)/C1=C\c1cccs1	3.6
SMILES	RBX1-CUL1 inh
COc1ccc(OC)c(NC(=O)CSc2cc(C)nc(SCC(=O)c3ccc(C)cc3)n2)c1	9.5
COC(=O)c1cc(Br)ccc1Cl	4.1
COc1ccc(/C=N/OC(=O)c2ccccc2)cc1	4.4
O=C(O)CN1C(=O)/C(=C\c2ccccc2Sc2ccc(Cl)cc2)SC1=S	103.1*
COC(=O)c1scc([N+](=O)[O-])c1-c1c([N+](=O)[O-])csc1C(=O)OC	-0.7
O=C(O)c1cccnc1SCc1c(F)c(F)c(F)c(F)c1F	12.6
CCCOC(=O)c1cccc(-c2ccc(/C=C3\C(=O)N(c4ccc(S(N)(=O)=O)cc4)N=C3C(F)(F)F)o2)c1	4.6
Cc1ncsc1C(=O)N1CCCC1c1ccc(C(=O)NCC(C)C)s1 (stereo not drawn)	-4.0
CCCN1C(=O)/C(=C/c2ccc(N(C)C)cc2)SC1=S	-5.3
CCOc1cc(/C=C2\SC(=Nc3cccc(C(=O)O)c3)NC2=O)c(Br)cc1OCC(=O)Nc1ccc(C)cc1	96.9*
COc1cccc(/C=C2\C(=O)NC(=S)N(c3ccccc3C)C2=O)c1OC(C)C	30.6*
CCc1ccccc1N=C1S/C(=C\c2c(OC)ccc3ccccc23)C(=O)N1c1ccccc1CC	2.6
Cc1ccccc1NS(=O)(=O)c1cccc(C(=O)O)c1	-0.3
O=C1NC(=S)N(c2cccc(F)c2)C(=O)/C1=C/c1ccc(N2CCCC2)o1	26.1*
COc1ccc(CCNC(=S)S)cc1OC	99.1*
CCOC(=O)c1ccc(NCc2cc(Br)c(OCc3ccc(Cl)cc3Cl)c(OCC)c2)cc1	-13.8
COC(=O)c1cc(-c2ccc(/C=C3/C(=O)NN(c4cccc(Br)c4)C3=O)o2)ccc1Cl	4.8
CCOC(=O)c1c(C)sc(-c2c(-c3cc(C)ccc3C)[nH]c3c2c(=O)n(C)c(=O)n3C)c1O	21.8
CCOCCN1N=C(C)Cn2c1nc1c2c(=O)n(CC)c(=O)n1C	4.3
O=C1NN(c2cccc(Cl)c2)C(=O)/C1=C\c1ccc(-c2ccc(Br)cc2C(=O)O)o1	80.4*
CCN=C1CC=C(Br)C=C(C(=O)/C=C/c2ccc(C(F)(F)F)cc2)C1=O	5.5
O=C1NN(c2cccc(Cl)c2)C(=O)/C1=C/c1cc(I)cc(I)c1O	1.2
N#C/C(=C\c1ccco1)C(=O)c1cccs1	57.2*
C=CCC1(O)CC(c2ccccc2)NC(c2ccccc2)C1C (stereo not drawn)	1.6
O=C(/C=C/c1ccc(Cl)c(Cl)c1)NCCC1=CCCCC1	7.1
Cc1cc2c(n1Cc1ccccc1)C(=O)c1ccccc1-2	7.1
